Compound activity from PubChem BioAssay.
Only some compounds are listed: those with a hit (about 2.9% of all), similar ones and a draw of the others.
D3 antag = blocks the human D3 dopamine receptor. AID 652054. D3R cells, DiscoveRx beta-arrestin luminescence, antagonist mode; stronger effect = lower value. max response, negative = inhibition, %. P35462. 360,000 compounds, 2.5% hits; in the data active means max response below about -50%; inconclusive means no clear call, values can overlap the other calls; further: on the % scale 0 is the no-effect control and ±100 the full control effect
Target sequence (P35462 whole entry, looked up): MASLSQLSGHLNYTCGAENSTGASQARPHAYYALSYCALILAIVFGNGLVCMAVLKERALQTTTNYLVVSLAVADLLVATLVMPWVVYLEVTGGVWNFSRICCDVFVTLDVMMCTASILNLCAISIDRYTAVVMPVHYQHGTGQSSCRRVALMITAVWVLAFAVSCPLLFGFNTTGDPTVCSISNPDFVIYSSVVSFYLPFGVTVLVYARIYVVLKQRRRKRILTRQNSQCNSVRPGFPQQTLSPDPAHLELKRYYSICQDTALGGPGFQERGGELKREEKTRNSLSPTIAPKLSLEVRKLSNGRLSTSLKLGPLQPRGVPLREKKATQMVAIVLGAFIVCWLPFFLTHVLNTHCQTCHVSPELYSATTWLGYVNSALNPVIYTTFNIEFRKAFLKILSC
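Cells plated overnight at 1500 cells/well, then exposed to library compounds with dopamine controls for 90 minutes at 37 degrees C. DiscoveRx reagent added for 30–60 minutes at room temperature; luminescence read, quantitative HTS format.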
TRPML1 blocker = blocks the human TRPML1 channel; activity change, negative = inhibition, % (concentration not given with the values); TRPML1-inducible cells, Ca2+ dye fluorescence, FDSS; stronger effect = lower value; inhibition of EC80 agonist-evoked calcium signal; Q9GZU1; AID 624415; 390,000 compounds, 0.02% hits; in the data active means activity change below about -50%; inconclusive means between about -30% and that limit;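 further: stimulus is agonist 54-4 at its EC80 concentration; on the % scale 0 is the no-effect control and ±100 the full control effect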
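TRPML1-DL cells, Tet-induced overnight (~16 h, 37 °C) at 1,500 cells/well, were loaded with Ca8 no-wash dye plus quencher for 45-90 min at room temperature. Compounds were pinned during FDSS kinetic reading; agonist 54-4 at EC80 (4 uM final) then added.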
DRD3 agonist = D3 dopamine receptor (human) agonism. D3R DiscoveRx beta-arrestin cells, luminescence, 90 min. 410,000 compounds, 0.58% hits. max activation, %. P35462; in the data active means max activation above about 30%; further: 0% is about no effect
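Agonist mode: compounds and dopamine controls were applied to plated cells for 90 min at 37 degrees C after an overnight attachment at 1500 cells/well. Luminescent read-out followed 30 - 60 minutes at room temperature with DiscoveRx detection reagent.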
TRPML1 agonist = human mucolipin-1 channel agonism; Q9GZU1; TRPML1-expressing cells, Ca2+ dye fluorescence, FDSS; activation, % (no concentration beside the values); 410,000 compounds, 0.12% hits; AID 624414; in the data active means activation above about 50%; inconclusive means mostly about 30% to 49%; further: 0% is about no effect
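Tet-induced TRPML1-DL cells, 1,500 per well, cultured overnight, were loaded with a no-wash Ca2+ dye for 45–90 min. Calcium fluorescence was recorded on the FDSS for 110 s after compound addition, before the EC80 agonist (4 uM 54-4) was added.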
The depositor's hits bear a star; ? = inconclusive; . = no result given; ! = a repeat was not active.

SMILES | D3 antag | TRPML1 blocker | DRD3 agonist | TRPML1 agonist
CC(=O)c1ccc(OC2(C)CCN(Cc3csc4ccccc34)C2)cc1 (stereo not given) | -53.2* | . | -10.4 | -0.7
CN(Cc1ccccc1)c1ccc(/C=C/c2sc3ccccc3[n+]2C)cc1 | . | . | . | 4.3
O=Cc1ccc2[nH]ccc2c1 | . | . | . | -0.4
CC(=O)/C(N=Nc1cc2c(c([N+](=O)[O-])c1C)C(C)(C)CC2(C)C)=C(\C)O | 20.7 | 0.9 | 34.0* | 2.9
c1ccc(Cn2nnnc2C(c2cccs2)N2CCc3ccccc3C2)cc1 (stereo not given) | -68.5* | 1.6 | -11.2 | 0.4
CC(CN1CCCCC1)OC(=O)c1ccc(Cl)cc1 (stereo not given) | -55.9* | 5.5 | -17.6 | -1.2
O=C(/C=C/c1ccccc1)Nc1nc(-c2cccs2)ns1 | . | 21.9 | 12.3 | 3.1
Cc1cccc(OCC(=O)Nc2cc(-c3nc4cc(Cl)ccc4o3)ccc2C)c1 | . | . | . | 0.0
COc1ccc(NC(=O)c2cccnc2)c(OC)c1 | 18.7 | -4.0 | 2.6 | 2.4
Cc1ccccc1CN1CCN(S(=O)(=O)c2ccc(F)cc2)CC1 | -77.8* | 14.5 | -0.6 | 2.6
COc1ccc(OCC(=O)OCc2cc(=O)n3nc(C4CC4)sc3n2)cc1 | . | 26.5 | 7.9 | 1.3
COC(=O)CC(=O)CSc1nc2cc(C(=O)NCC(C)C)ccc2c(=O)n1CCc1ccccc1 | . | 2.7 | 6.6 | 2.5
c1ccc(CN2c3ccccc3-c3nc4ccccc4n3C2c2ccccn2)cc1 (stereo not given) | -0.8 | -1.3 | 3.9 | -0.3
CC(C)(C)OC(=O)N1CCC(c2c(C(=O)Nc3ccc4c(c3)OCCO4)cnn2-c2ccc(F)cc2F)CC1 | . | -1.2 | 2.5 | 0.8
Cc1nc(NCCCN2CCOCC2)c2cnn(-c3ccccc3)c2n1 | -51.0* | -6.6 | -19.3 | 0.0
COc1cc(-c2nnc(-c3ccncc3)o2)ccc1OCc1ccccc1 | 49.3 | 12.0 | 80.7* | 1.4
O=C1C=CC(=O)N1Cc1ccccc1 | -139.5* | 26.1 | -110.6 | 3.3
CC[N+]1(CC(=O)c2cccs2)CCCCC1 | . | . | . | 0.0
NC1=NC(=O)C(CC(=O)NCc2ccccc2)S1 (stereo not given) | -65.0* | -4.3 | 3.5 | 0.1
O=C(CNC(=O)c1ccccc1)OCC(=O)c1cccc2ccccc12 | . | . | . | -0.5
Cc1ccc(C)c(OCCCCN2CCCCC2)c1 | -67.5* | 8.0 | -16.9 | 0.0
Cc1cccc2c(C(O)c3c[nH]c4c(C)cccc34)c[nH]c12 | . | . | . | -0.1
Cc1ccc2c(c1)COc1c3ccc(C(=O)N[C@@H](CO)C(C)C)cc3nn1-2 | 0.0 | 7.0 | 0.0 | -0.3
COc1ccccc1Nc1nc(N)nc(CN2CCC(Cc3ccccc3)CC2)n1 | -58.9* | -4.6 | -3.8 | 2.0
CC1(c2ccccc2)NC(=O)N(CC(=O)Nc2ccc([N+](=O)[O-])cc2)C1=O (stereo not given) | 0.8 | 2.5 | -7.5 | -0.1
SMILES | D3 antag | TRPML1 blocker | DRD3 agonist | TRPML1 agonist
Cc1cc(C)cc(OCC(O)CN2CCC(CN3C(=O)c4cccc5cccc(c45)C3=O)CC2)c1 (stereo not given) | -67.8* | . | -14.7 | .
COc1cccc(C(NC(=O)C2CCN(CCCOc3ccccc3)CC2)c2ccccn2)c1 (stereo not given) | -88.6* | . | -21.2 | 9.8
CCc1ccc(NC(=O)C2CCCN(c3nn4cc(-c5ccc(OC)cc5)nc4s3)C2)cc1 (stereo not given) | . | 13.5 | 13.3 | 0.8
CC(C)NC(=O)Cn1c(=O)nc(-c2ccccc2)c2ccccc21 | . | 38.1 | 13.3 | 1.9
CCN(CC)c1ccc(N=Nc2nn(C)c(C)c2[N+](=O)[O-])cc1 | -58.6* | 18.7 | -13.6 | 1.6
Cc1nc2c(=O)n(C)c(=O)n(C)c2nc1Cl | -50.5* | 51.0 | -21.5 | -0.2
COc1cc2c(NC3CCN(C)CC3)nc(N3CCCN(C)CC3)nc2cc1OCCCN1CCCCC1 | . | . | . | -0.5
CCCN1CCC(C(=O)NC(c2ccc(F)cc2)c2ncccc2C)CC1 (stereo not given) | -57.0* | . | -10.3 | -0.8
Cc1noc(C)c1CSc1nc2ccccc2nc1NS(=O)(=O)c1ccc(Cl)cc1 | -51.2* | -2.5 | 0.2 | 4.7
Cc1ccc(NC(=O)CCc2nnc3n(CC(C)C)c(=O)c4ccccc4n23)cc1C | . | -14.2 | 6.2 | -0.5
OCCC1CN(Cc2cccc(-c3ccco3)c2)CCN1Cc1ccsc1 (stereo not given) | -76.6* | -11.0 | -9.9 | -0.2
Cc1ccccc1N1CCN(CCc2nnc3n2CCCC3)CC1 | . | . | 35.1* | .
O=C(CSc1nnc(NC2CC2)s1)Nc1ccc(N2CCOCC2)cc1 | 1.2 | -2.9 | -4.0 | 0.2
Cc1cccc(C)c1Nc1nnc(SCc2nc3ccccc3c(=O)[nH]2)s1 | 0.0 | -15.9 | 5.3 | -0.7
Cc1cc(NC(c2nnc(-c3ccccc3)o2)c2ccccc2F)ccc1Br (stereo not given) | . | -1.1 | -11.5 | 0.9
CCCCn1nnnc1C(c1ccccc1)N1CCN(c2ncc(C(F)(F)F)cc2Cl)CC1 (stereo not given) | 0.0 | . | 5.8 | 68.4*
Cc1ccc(C)c(NC(=S)NC(NC(=O)Cc2ccccc2)C(Cl)(Cl)Cl)c1 (stereo not given) | ? | 17.4 | -14.7 | -0.5
CCCNC(=O)c1csc2c1CCCCC2 | 1.4 | -10.4 | 0.7 | 2.0
Cc1c2cc(O)c(=O)cc-2oc2cc(O)c(O)cc12 | -10.9 | 95.3 | 3.7 | 23.5
Cc1ccc2cc3c(nc2c1)N(Cc1ccco1)CC3 | -56.2* | -1.0 | 0.5 | 1.2
O=C(Cn1c(SCC(=O)N2CCc3ccccc32)nc2ccccc21)NC1CCCC1 | -76.4* | 32.2 | -21.3 | -0.4
Cc1c(Cl)cccc1NC(=O)c1cnc2sc(N3CCOCC3)nn2c1=O | . | -10.2 | -12.2 | 0.1
Nc1nonc1-n1nnc(C(=O)N/N=C/c2c(Cl)cccc2Cl)c1CSC1=NCCS1 | -52.8* | -4.1 | -2.5 | 2.0
O=C(c1ccccc1)c1cc(Cl)ccc1N1C(=O)C=CC1=O | -92.3* | -14.6 | -27.9 | 0.5
COc1cc(C(=O)NCc2ccc(OCCN(C)C)cc2)cc(OC)c1OC | -94.7* | -11.5 | -86.1 | 0.3
SMILES | D3 antag | TRPML1 blocker | DRD3 agonist | TRPML1 agonist
c1cnc(N2CCN(Cc3ccc4c(c3)OCO4)CC2)nc1 | ? | 14.2 | 56.2*! | -0.9
CCCn1nnc(NC(=O)c2ccc(-c3cccc(Cl)c3)o2)n1 | 10.9 | 23.5 | -5.6 | 0.5
CCOc1ccc(/C(O)=C2\C(=O)C(=O)N(CCN(C)C)C2c2cccc(OC)c2OC)cc1Cl (stereo not given) | -56.3* | -0.3 | -1.1 | 0.4
O=c1ccc2cc([N+](=O)[O-])c(CCO)cc2o1 | -52.2* | 26.5 | 5.2 | 0.1
O=C[C@H](O)[C@@H](O)[C@H](O[C@H]1O[C@H](CO)[C@@H](O[C@H]2O[C@H](CO)[C@@H](O)[C@H](O)[C@H]2O)[C@H](O)[C@H]1O)[C@H](O)CO | . | . | 8.9 | .
Cc1oc(-c2nc3ccccc3n2C)cc1C(=O)c1ccccc1 | -60.2* | 2.2 | 2.6 | -0.4
Cc1nc(N2CCN(Cc3ccc4c(c3)OCO4)CC2)c2cc(-c3ccccc3)sc2n1 | 5.4 | -3.9 | -25.4 | 1.0
Clc1ccc(OCCCCCN2CCCC2)c(Br)c1 | -51.9* | 16.8 | -14.1 | 1.5
CCOC(=O)/C=C/c1ccc2c(c1)S(=O)(=O)N(C1CCCC1)[C@H]2CC(=O)OCC | . | . | . | 2.2
c1nc(N2CCN(Cc3ccc4c(c3)OCO4)CC2)c2[nH]cnc2n1 | -62.0* | -0.8 | -8.5 | -0.1
